Among the data in PubChem BioAssay are outcome, potentiation and activation values, retold here.

For part of these data: Results with a measured potency or affinity are listed apart. The source made the active and inactive calls.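 The calls were made as follows, unless noted: active = earlier screen potentiator hit that boosts the TRPC4 ion channel at some dose, with a dose response; inactive = no potentiation, no dose response, or not a prior hit.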

Assay [1] has as its system TRPC4 beta (transient receptor potential cation channel C4), mouse. Kind of assay: activators of mouse TRPC4 channel, confirmation, cell-based, Fluo4 calcium, HEK293 TRPC4beta/mu-opioid, duplicates, 10 µM (AID 2426;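 active = fluorescence ratio normalized to control raised more than 50% in primary screen plus both repeat runs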;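 as to activation: percent rise of integrated ratio over buffer wells lacking compound which define 0%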). The note with it: Fluo4 calcium fluorescence, at 10 µM; stronger effect = higher value.
Assay [2] concerns transient receptor potential cation channel C4 beta (TRPC4), mouse. The assay is described as follows: activators of mouse TRPC4 channel, confirmation, cell-based, second round, Fluo4, HEK293 TRPC4beta/mu-opioid, 1 µM (AID 2461;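 active = primary screen active and over 50% activation in each of two duplicate runs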;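 as to activation: 0% = wells without test compound as baseline of integrated fluorescence ratio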). The note with it: Fluo4 calcium fluorescence, at 1 µM; stronger effect = higher value.
In assay [3] the test system is TRPC4 (transient receptor potential cation channel C4 beta), mouse. Kind of assay: positive allosteric modulators of mouse TRPC4, confirmation, cell-based, second round, Fluo-4, HEK293 TRPC4beta/mu-opioid, 1 µM (AID 2554;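 active = primary screen hit whose fluorescence ratio, in both repeats, exceeds the weak agonist control mean by 3 SD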). To be noted: DAMGO EC20, Fluo-4 calcium flux, at 1 µM; stronger effect = higher value. In general terms: Calcium assays in cells follow changes in intracellular calcium, usually with a dye or a luminescent sensor.

Assay [4] concerns TRPC4 beta (transient receptor potential cation channel C4), mouse. Kind of assay: positive allosteric modulators of mouse TRPC4, confirmation, cell-based, Fluo-4, HEK293 TRPC4beta/mu-opioid (AID 2555;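 active = primary screen hit whose calcium fluorescence ratio, in both repeats, exceeds the weak agonist control mean by 3 SD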). To be noted: DAMGO EC20, Fluo-4 calcium flux, at 10 µM; stronger effect = higher value.
Assay [5] concerns the target Short transient receptor potential channel 4 (Mus musculus) (UniProt Q9QUQ5). The assay is described as follows: inhibitors of mouse TRPC4 channel, confirmation, cell-based, Fluo4, HEK293 TRPC4beta/mu-opioid (AID 2636;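 active = calcium signal cut by more than 3 SD below the full-agonist control yet still positive, in both repeats and the earlier primary screen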). To be noted: DAMGO, Fluo4 calcium flux, at 10 µM; stronger effect = higher value.
Assay [6] has the same target. The assay is described as follows: inhibitors of mouse TRPC4 channel, confirmation, cell-based, second round, Fluo4, HEK293 TRPC4beta/mu-opioid, 1 µM (AID 2637;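 active = calcium signal ratio cut to more than 3 SD under the fully stimulated control mean yet still positive, in both repeats and the primary screen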). The note with it: Fluo4 calcium flux, DAMGO, at 1 µM; stronger effect = higher value.
The target is the same in assay [7]. Kind of assay: TRPC4 positive allosteric modulators, dose response, cell-based, HEK293 TRPC4/mu-opioid, Fluo-4 calcium, EC20 DAMGO (AID 434941).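 Also: calcium entry triggered by an EC20 dose of DAMGO at the co-expressed mu-opioid receptor.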
For assay [8] the target is unchanged. Kind of assay: mouse TRPC4 channel inhibitors, dose response, cell-based, HEK293 TRPC4/mu-opioid, Fluo-4 calcium (AID 434942;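 active = primary screen inhibitor hit that blocks the TRPC4 channel at some tested dose, yielding a dose curve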).
Assay [9] addresses Short transient receptor potential channel 6 (Mus musculus) (UniProt Q61143). The assay is described as follows: inhibition of mouse TRPC6 channel, confirmation, selectivity assay for TRPC4 inhibitor project, cell-based, HEK293, membrane potential dye, duplicate (AID 434948;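 active = active in primary screen and both duplicates, each dropping signal beyond three positive-control SD with fluorescence still positive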). The note with it: HEK293 TRPC6, membrane potential dye fluorescence, at 10 µM, stimulated with maximal-effect acetylcholine; stronger effect = higher value.

Assay [10] shares this target. Kind of assay: activation of mouse TRPC6 channel, confirmation, selectivity assay for TRPC4 activator project, cell-based, HEK293, membrane potential dye, duplicate (AID 434950;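 active = membrane potential signal rise above negative control mean plus 3 SD in both duplicates, also active in the earlier TRPC4 screen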;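 as to activation: 0% = buffer only wells and 100% = acetylcholine maximal-effect wells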). To be noted: HEK293 TRPC6, membrane potential fluorescence, at 10 µM; stronger effect = higher value.
The target is the same in assay [11]. Kind of assay: TRPC6 potentiation by TRPC4 potentiator hits, confirmation, selectivity assay for TRPC4 potentiator project, HEK293 cells, membrane potential dye, duplicate (AID 434952;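 active = compound raising the membrane signal above positive-control mean plus 3 SD in both repeats, and a primary screen hit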). The note with it: HEK293 TRPC6, membrane potential dye fluorescence, at 10 µM, maximal acetylcholine added after compound; stronger effect = higher value.
For assay [12], the target named is Short transient receptor potential channel 4 (Mus musculus) (UniProt Q9QUQ5). Kind of assay: calcium flux activators in TRPC4/5HT1a cells, counter-screen for TRPC4 activator project, cell-based, second counter screen, HEK293 TRPC4/5HT1a, Fluo-4 (AID 434977;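 active = calcium signal rise above buffer-control mean plus 5 SD in both duplicates, and also a hit in the primary screen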;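 as to activation: plate controls were assay buffer for no effect and maximal serotonin response for full effect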). The note with it: Fluo-4 calcium flux, at 10 µM; stronger effect = higher value.
Assay [13] is described as follows: calcium flux inhibitors in TRPC4/5HT1a cells, confirmation, counter-screen for TRPC4 inhibitor project, cell-based, second counter screen, HEK293 TRPC4/5HT1a, Fluo-4 (AID 434978;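 active = primary screen active whose calcium signal fell more than 3 SD beyond the full-serotonin control mean in both duplicate plates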;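 also: serotonin given first at submaximal then at maximal dose after compound preincubation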). The note with it: Fluo-4 calcium flux, at 10 µM, serotonin added to trigger calcium flux; stronger effect = higher value.
Assay [14] has as its system TRPC4 (mouse), co-expressed with 5HT1a in HEK293. The assay is described as follows: calcium flux potentiators in TRPC4/5HT1a cells, confirmation, counter-screen for TRPC4 potentiator project, cell-based, second counter screen, HEK293 TRPC4/5HT1a, Fluo-4 (AID 434979;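 active = signal rise over 3 SD above mean of control wells given weak agonist, in both repeats and first screen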). To be noted: Fluo-4 calcium flux, at 10 µM, serotonin added at its EC20 dose; stronger effect = higher value.
Assay [15] in a line: calcium flux activation in mu-opioid HEK293 cells, confirmation, counter-screen for TRPC4 activator project, cell-based, HEK293 mu-opioid receptor line (AID 449723;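 active = hit in primary screen, with calcium signal over 5 SD above buffer well mean in both duplicates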;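 also: counter screen cells carry the mu-opioid receptor alone and lack TRPC4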). To be noted: Fluo-4 calcium fluorescence, at 10 µM; stronger effect = higher value.
A short description of assay [16]: calcium flux enhancement in mu-opioid HEK293 cells, confirmation, counter-screen for TRPC4 allosteric potentiator project, cell-based, HEK293 mu-opioid receptor line (AID 449724;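 active = calcium signal rise more than 3 SD above the low-dose agonist control mean, in both duplicate plates and the primary screen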;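 also: HEK293 cells carrying mu-opioid receptor only with no TRPC4 channel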). The note with it: Fluo-4 calcium flux, at 10 µM, compound added before EC20 DAMGO stimulus; stronger effect = higher value.

Sequence of Short transient receptor potential channel 6 (Mus musculus) (Q61143 whole entry, looked up): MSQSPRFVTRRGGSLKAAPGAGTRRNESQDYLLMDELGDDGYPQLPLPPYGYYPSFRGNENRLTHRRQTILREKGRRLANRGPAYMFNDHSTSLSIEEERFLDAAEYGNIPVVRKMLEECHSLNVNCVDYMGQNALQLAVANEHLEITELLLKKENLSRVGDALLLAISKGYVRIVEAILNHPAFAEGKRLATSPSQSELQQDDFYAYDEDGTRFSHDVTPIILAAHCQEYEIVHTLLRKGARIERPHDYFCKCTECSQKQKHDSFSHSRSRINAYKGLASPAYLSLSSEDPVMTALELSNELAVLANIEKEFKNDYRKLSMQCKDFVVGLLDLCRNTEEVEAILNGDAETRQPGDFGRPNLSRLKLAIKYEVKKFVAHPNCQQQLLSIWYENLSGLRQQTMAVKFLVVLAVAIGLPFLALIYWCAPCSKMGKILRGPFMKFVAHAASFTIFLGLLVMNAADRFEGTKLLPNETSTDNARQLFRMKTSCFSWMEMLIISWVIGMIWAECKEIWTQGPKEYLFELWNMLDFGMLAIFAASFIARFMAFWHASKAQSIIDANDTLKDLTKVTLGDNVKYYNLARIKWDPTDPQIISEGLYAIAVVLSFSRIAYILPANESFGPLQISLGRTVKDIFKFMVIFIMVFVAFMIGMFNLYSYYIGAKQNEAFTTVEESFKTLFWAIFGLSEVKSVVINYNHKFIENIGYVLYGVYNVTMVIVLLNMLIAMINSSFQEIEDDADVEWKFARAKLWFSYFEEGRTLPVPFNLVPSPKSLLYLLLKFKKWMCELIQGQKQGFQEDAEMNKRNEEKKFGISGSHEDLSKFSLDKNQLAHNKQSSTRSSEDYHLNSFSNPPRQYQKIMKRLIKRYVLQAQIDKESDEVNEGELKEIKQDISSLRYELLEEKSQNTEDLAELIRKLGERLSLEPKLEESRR
Sequence of Short transient receptor potential channel 4 (Mus musculus) (Q9QUQ5 whole entry, looked up): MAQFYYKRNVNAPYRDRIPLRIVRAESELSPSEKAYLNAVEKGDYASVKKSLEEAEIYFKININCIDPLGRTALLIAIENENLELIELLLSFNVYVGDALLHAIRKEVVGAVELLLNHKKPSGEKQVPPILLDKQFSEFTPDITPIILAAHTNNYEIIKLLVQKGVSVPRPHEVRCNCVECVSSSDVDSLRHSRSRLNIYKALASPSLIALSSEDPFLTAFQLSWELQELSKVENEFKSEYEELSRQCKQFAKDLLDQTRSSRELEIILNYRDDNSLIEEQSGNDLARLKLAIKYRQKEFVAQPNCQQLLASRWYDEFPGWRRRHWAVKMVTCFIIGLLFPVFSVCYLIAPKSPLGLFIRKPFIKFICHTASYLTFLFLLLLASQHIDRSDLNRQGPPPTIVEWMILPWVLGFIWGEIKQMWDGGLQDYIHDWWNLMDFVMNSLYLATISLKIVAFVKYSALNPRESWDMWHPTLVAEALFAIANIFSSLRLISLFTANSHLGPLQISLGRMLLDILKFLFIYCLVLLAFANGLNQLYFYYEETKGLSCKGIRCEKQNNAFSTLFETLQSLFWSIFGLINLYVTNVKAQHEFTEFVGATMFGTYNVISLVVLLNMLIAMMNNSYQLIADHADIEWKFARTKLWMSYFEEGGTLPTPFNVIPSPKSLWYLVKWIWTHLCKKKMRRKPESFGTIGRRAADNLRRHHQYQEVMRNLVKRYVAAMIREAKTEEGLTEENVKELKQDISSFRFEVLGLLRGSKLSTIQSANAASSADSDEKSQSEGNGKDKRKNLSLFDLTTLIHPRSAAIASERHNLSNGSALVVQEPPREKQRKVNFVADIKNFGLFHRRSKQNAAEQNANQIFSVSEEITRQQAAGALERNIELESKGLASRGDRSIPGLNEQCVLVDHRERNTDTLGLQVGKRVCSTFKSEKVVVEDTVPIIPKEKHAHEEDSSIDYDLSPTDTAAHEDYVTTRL

For `COC(=O)c1cc(N2CCNCC2)nc2ccccc12`, the result in assay [1], in assay [2], in assay [3], in assay [5], in assay [6] and in assay [7] was inactive. The result in assay [8], in [9], in [10], in [11], in assay [13] and in assay [15] was inactive. Also, the outcome in assay [16] was inactive. Moreover, the potentiation in assay [4] is 47% (active); in assay [14], 13.8% (active). Besides, the activation in [12] is 18.6% (active).
`c1ccc(Cn2nnnc2C(c2cccnc2)N2CCN(C3CCCCC3)CC2)cc1` (stereo not given): the values for the activation in assay [1], in [10] and in assay [12] were 115% (active), 47.5% (active) and 32.6% (active), respectively. In addition, the outcome in [2], in [3], in [4], in assay [5], in [6] and in [7] was inactive. Also, the outcome in assay [8], in assay [9], in [11], in [13], in assay [14] and in [15] was inactive. In addition, the outcome in [16] was inactive.
`COc1ccc(C(=O)C2CCCN(Cc3ccc(Sc4nncn4C)o3)C2)cc1F` (stereo not given): the activation was 164% (active) in assay [1], 87% (active) in assay [2], 36% (active) in [10] and 9.87% (active) in assay [12]. For the same molecule, the outcome in [3], in [4], in assay [5], in [6], in [7] and in [8] was inactive. Further, the molecule was called inactive in assay [9], in assay [11], in [13], in assay [14], in [15] and in assay [16].
As to `COCCn1nnnc1C(c1cc2ccc(OC)cc2[nH]c1=O)N1CCN(C2CCCCC2)CC1` (stereo not given), the activation in assay [1] is 133% (active); in assay [10] it was 37.5% (active); in assay [12], 13.6% (active). Besides, the outcome in assay [2], in [3], in assay [4], in assay [5], in assay [6] and in assay [7] was inactive. The outcome in assay [8], in assay [9], in assay [11], in assay [13], in [14] and in assay [15] was inactive. For the same molecule, the outcome in assay [16] was inactive.
`CCc1cccc(C)c1NC(=S)NCC(c1cccnc1)N(C)C` (stereo not given): the activation was 80% (active) in assay [1] and 82% (active) in assay [2]. Moreover, the outcome in assay [3], in assay [4], in assay [5], in assay [6], in assay [7] and in assay [8] was inactive. For the same molecule, the call in assay [9], in assay [10], in assay [11], in assay [12], in assay [13] and in assay [14] was inactive. Moreover, the outcome in [15] and in assay [16] was inactive.
For the molecule `CCCCC(=O)NC(=S)NNC(=O)c1ccc(Cl)cc1Cl`, the activation was 196% (active) in assay [1], 31.5% (active) in assay [10], 76.5% (active) in assay [12] and 43.7% (active) in assay [15]. For the same molecule, the outcome in assay [2], in assay [3], in assay [4], in assay [5], in assay [6] and in assay [7] was inactive. Besides, the outcome in [8], in [9], in [11], in assay [13], in assay [14] and in [16] was inactive.
For the molecule `CNCC(=O)N1CCN(c2ncc(C(F)(F)F)cc2Cl)CC1`, the activation in [1] was 155% (active); in assay [2], 128% (active); in [12] it was 79.5% (active). The outcome in assay [3], in assay [4], in assay [5], in assay [6], in assay [7] and in assay [8] was inactive. The result in assay [9], in assay [10], in assay [11], in [13], in [14] and in assay [15] was inactive. Besides, the result in assay [16] was inactive.
Consider `O=C(NCC(c1cccs1)N1CCOCC1)c1ccc(Cl)c([N+](=O)[O-])c1` (stereo not given), for which the activation in assay [1] is 135% (active); in [12], 21.6% (active). Moreover, the outcome in assay [2], in assay [3], in assay [4], in [5], in [6] and in [7] was inactive. In addition, the result in assay [8], in [9], in assay [10], in [11], in [13] and in assay [14] was inactive. Besides, the result in assay [15] and in assay [16] was inactive.
In the case of `COC(=O)NCC(c1ccc2c(c1)OCO2)N1CCN(c2ccccc2)CC1` (stereo not given), the activation was 201% (active) in assay [1], 99% (active) in [2] and 33% (active) in [10]. Also, the outcome in assay [3], in assay [4], in assay [5], in [6], in [7] and in assay [8] was inactive. Moreover, the molecule was called inactive in assay [9], in assay [11], in assay [12], in [13], in assay [14] and in [15]. The outcome in assay [16] was inactive.
In the case of `Cc1cc(N2CCN(C)CC2)ccc1NC(=O)c1ccc(-c2ccc(Cl)cc2)o1`, the outcome in assay [1], in assay [2], in assay [3], in assay [4], in [5] and in assay [6] was inactive. Also, the outcome in assay [7], in [8], in [9], in assay [10], in [11] and in assay [12] was inactive. The outcome in assay [13], in assay [14], in assay [15] and in [16] was inactive.
Regarding `COc1ccc(C(CNC(=O)c2cc(C)on2)N(C)C)cc1` (stereo not given), the activation in [1] was 199% (active); in assay [10], 27.5% (active). The outcome in [2], in assay [3], in [4], in [5], in assay [6] and in [7] was inactive. Further, the outcome in assay [8], in assay [9], in assay [11], in assay [12], in [13] and in assay [14] was inactive. The result in assay [15] and in [16] was inactive.
On to `Cn1c(N2CCN(C(=O)Nc3ccc(C(F)(F)F)cc3)CC2)nc2ccccc21`, for which the activation in assay [1] was 81% (active); in [12], 31.2% (active). Moreover, the result in assay [2], in [3], in assay [4], in assay [5], in [6] and in [7] was inactive. The outcome in assay [8], in assay [9], in [10], in assay [11], in assay [13] and in [14] was inactive. The outcome in assay [15] and in assay [16] was inactive.
For the molecule `NCCNC(=O)c1c(NC(=O)c2ccccc2)sc2c1CCCC2`, in assay [1], the activation was 165% (active). The outcome in assay [2], in [3], in assay [4], in assay [5], in assay [6] and in assay [7] was inactive. Further, the outcome in [8], in assay [9], in [10], in assay [11], in assay [12] and in assay [13] was inactive. Also, the outcome in assay [14], in assay [15] and in assay [16] was inactive.
As to `CCOc1ccccc1N(CC(=O)N1CCOCC1)S(=O)(=O)c1ccc(SC)cc1`, the activation in [1] was 164% (active); in [10] it was 89% (active); in assay [12], 134% (active); in assay [15], 111% (active). The outcome in assay [2], in assay [3], in assay [4], in [5], in assay [6] and in [7] was inactive. Besides, the result in [8], in [9], in assay [11], in assay [13], in [14] and in assay [16] was inactive.
For `COc1ccc(C(CNC(=O)c2cccc(NS(=O)(=O)c3ccc(Br)cc3)c2)N(C)C)cc1` (stereo not given), the activation in [1] is 253% (active); in assay [2], 83% (active); in [10] it was 35% (active); in [12], 29.9% (active). For the same molecule, the outcome in [3], in assay [4], in [5], in assay [6], in assay [7] and in assay [8] was inactive. Besides, the result in assay [9], in [11], in assay [13], in assay [14], in [15] and in assay [16] was inactive.
